# Results: PubChem BioAssay (EPA / NIEHS)
# Records with an inconclusive call do not appear. Activity calls are given as the source filed them. The calls were made as follows: active = hit-call score of the fitted dose curve at least 0.9, where 1 is the maximum; inconclusive = response in the unintended direction; inactive = score below 0.9.
# Columns and labels:
# [1] = tested on: guinea pig Histamine Receptor (H2), gene 100729734; assay: NVS_GPCR_gH2: NovaScreen (NVS) G Protein-Coupled Receptor Assay for guinea pig Histamine Receptor (H2) (AID 2283342)
# Procedure, shortened: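 Guinea pig striatal membrane preparation with specific radioligand; bound counts measured by filtration and scintillation 1 h post-dosing, DMSO as baseline. Chemicals passing a 25 uM duplicate screen were titrated to a 50 uM maximum.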
# [2] = biological target: Estrogen receptor (Homo sapiens) (UniProt P03372); assay: OT_ER_ERaERa_1440: Odyssey Thera (OT) 24-hour HEK293T Protein-Complementation Assay for Estrogen Receptor-alpha/-alpha Homodimer (AID 2283349);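 also: hits raise fluorescence above DMSO for agonists and antagonists alike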
# Estrogen receptor (Homo sapiens), sequence (P03372 whole entry, looked up, the tested form may be a part): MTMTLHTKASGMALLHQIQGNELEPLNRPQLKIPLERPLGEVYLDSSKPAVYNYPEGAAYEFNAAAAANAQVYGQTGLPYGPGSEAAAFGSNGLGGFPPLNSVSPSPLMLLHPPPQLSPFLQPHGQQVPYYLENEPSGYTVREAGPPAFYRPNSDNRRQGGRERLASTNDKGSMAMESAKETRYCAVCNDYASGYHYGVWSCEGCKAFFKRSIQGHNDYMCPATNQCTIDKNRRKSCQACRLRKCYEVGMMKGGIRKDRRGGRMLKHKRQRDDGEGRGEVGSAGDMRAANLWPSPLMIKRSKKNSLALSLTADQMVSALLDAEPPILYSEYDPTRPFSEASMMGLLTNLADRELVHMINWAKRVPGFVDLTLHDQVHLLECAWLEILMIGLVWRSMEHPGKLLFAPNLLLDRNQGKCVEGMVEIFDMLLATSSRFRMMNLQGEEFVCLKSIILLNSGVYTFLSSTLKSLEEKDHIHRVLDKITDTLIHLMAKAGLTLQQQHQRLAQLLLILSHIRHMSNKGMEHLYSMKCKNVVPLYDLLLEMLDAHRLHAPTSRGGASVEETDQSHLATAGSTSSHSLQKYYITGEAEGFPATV
# Procedure, shortened: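 Cells (HEK293T) carrying the fragment-tagged ERα LBD (aa 310-547) pair are treated with chemical for 24 hours. Nuclear and/or cytoplasmic fluorescence is then quantified on a laser scanning cytometer. Activity is scored as signal gain against DMSO.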
# [3] = biological target: Estrogen receptor (Homo sapiens) (UniProt P03372); assay: OT_ER_ERaERa_0480: Odyssey Thera (OT) 8-hour HEK293T Protein-Complementation Assay for Estrogen Receptor-alpha/-alpha Homodimer (AID 2283351);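 also: rise in fluorescence from reassembled reporter fragments on ERα LBD homodimer in nucleus or whole cell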
# Procedure, shortened: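 Measures ERα LBD (aa 310-547) homodimer complementation in stably transfected HEK293T at 8 h post-dose, with fluorescence intensity quantified on a laser scanning cytometer relative to DMSO controls.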
# [4] = biological target: T1, Estrogen receptor (Homo sapiens) + Estrogen receptor beta (Homo sapiens) (UniProt P03372+Q92731); assay: OT_ER_ERaERb_0480: Odyssey Thera (OT) 8-hour HEK293T Protein-Complementation Assay for Estrogen Receptor-alpha/-beta Heterodimer (AID 2283352)
# T1 sequence (P03372 whole entry, looked up, the tested form may be a part): as above
# T1 sequence (Q92731 whole entry, looked up, the tested form may be a part): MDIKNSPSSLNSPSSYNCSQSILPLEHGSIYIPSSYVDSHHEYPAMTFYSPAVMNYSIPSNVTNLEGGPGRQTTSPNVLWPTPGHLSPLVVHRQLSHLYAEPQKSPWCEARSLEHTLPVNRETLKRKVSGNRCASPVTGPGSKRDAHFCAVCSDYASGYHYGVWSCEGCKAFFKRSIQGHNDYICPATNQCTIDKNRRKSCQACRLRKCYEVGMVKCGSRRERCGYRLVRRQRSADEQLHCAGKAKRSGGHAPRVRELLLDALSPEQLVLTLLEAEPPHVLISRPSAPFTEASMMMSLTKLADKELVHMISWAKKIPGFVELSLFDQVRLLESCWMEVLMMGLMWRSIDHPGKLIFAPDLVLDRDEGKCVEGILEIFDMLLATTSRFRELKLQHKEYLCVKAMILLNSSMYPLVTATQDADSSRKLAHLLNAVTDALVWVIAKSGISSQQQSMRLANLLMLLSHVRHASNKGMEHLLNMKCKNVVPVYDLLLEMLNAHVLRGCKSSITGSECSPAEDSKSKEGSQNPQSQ
# Procedure, shortened: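 HEK293T cells expressing ER-alpha/ER-beta LBD fusions to complementary reporter fragments were dosed with compound for 8 hours. Heterodimer formation was read as increased nuclear (agonist) or nuclear plus cytoplasmic (antagonist) mean fluorescence intensity versus DMSO vehicle.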
# [5] = biological target: T1, Estrogen receptor (Homo sapiens) + Estrogen receptor beta (Homo sapiens); assay: OT_ER_ERaERb_1440: Odyssey Thera (OT) 24-hour HEK293T Protein-Complementation Assay for Estrogen Receptor-alpha/-beta Homodimer (AID 2283356);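 also: heteromer of ER alpha and ER beta binding domains; hits raise reporter fluorescence and both agonists and antagonists give an increase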
# Procedure, shortened: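 HEK293T cells stably expressing a PCA pair of ERα LBD (aa 310-547) and ERβ LBD (aa 263-489) were dosed for 24 h. Fluorescence intensity increase versus DMSO vehicle was fitted as gain-of-signal.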
# [6] = biological target: Estrogen receptor beta (Homo sapiens) (UniProt Q92731); assay: OT_ER_ERbERb_0480: Odyssey Thera (OT) 8-hour HEK293T Protein-Complementation Assay for Estrogen Receptor-beta/-beta Homodimer (AID 2283357);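 also: active means signal gain over DMSO baseline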
# Estrogen receptor beta (Homo sapiens), sequence (Q92731 whole entry, looked up, the tested form may be a part): as above
# Procedure, shortened: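 Homodimerization of ER-beta LBD measured by protein-fragment complementation in HEK293T; 8 h dosing; fixed, Draq5 counterstain; fluorescence intensity gain over DMSO baseline, positive fitting direction; laser scanning cytometry.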
# [7] = biological target: Retinoic acid receptor alpha (Homo sapiens) (UniProt P10276); assay: NVS_NR_hRAR_Antagonist: NovaScreen (NVS) Nuclear Receptor Binding Assay for human Retinoic Acid Alpha Receptor Antagonism (RAR) (AID 2283358)
# Retinoic acid receptor alpha (Homo sapiens), sequence (P10276 whole entry, looked up): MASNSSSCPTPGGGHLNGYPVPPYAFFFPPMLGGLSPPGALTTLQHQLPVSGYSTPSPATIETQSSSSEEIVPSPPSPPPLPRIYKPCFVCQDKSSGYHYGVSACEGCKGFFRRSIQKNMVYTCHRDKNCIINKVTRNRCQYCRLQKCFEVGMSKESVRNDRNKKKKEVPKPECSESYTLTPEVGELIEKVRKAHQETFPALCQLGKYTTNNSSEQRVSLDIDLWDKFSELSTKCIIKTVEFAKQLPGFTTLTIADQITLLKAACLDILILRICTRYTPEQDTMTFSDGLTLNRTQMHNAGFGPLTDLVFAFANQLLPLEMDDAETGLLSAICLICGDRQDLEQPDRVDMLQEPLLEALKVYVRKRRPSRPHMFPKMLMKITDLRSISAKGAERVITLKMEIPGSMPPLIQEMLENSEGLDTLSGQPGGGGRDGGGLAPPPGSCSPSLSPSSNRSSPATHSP
# Procedure, shortened: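 Read-out: time-resolved FRET binding signal, 2 h post-dose, cell-free extracted protein. Antagonism scored as signal loss versus DMSO negative control. Primary single-concentration screen at 25 uM in duplicate; concentration series for actives.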
# [8] = biological target: Androgen Receptor/SRC-1 Co-activator, AR (gene 367) (UniProt P10275); assay: OT_AR_ARSRC1_0960: Odyssey Thera (OT) 16-hour HEK293T Protein-Complementation Assay for Androgen Receptor/SRC-1 Co-activator (AID 2283353);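 also: actives raise the signal above DMSO so potency reflects increased AR and SRC-1 complex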
# Androgen Receptor/SRC-1 Co-activator, AR (gene 367), sequence (P10275 whole entry, looked up, the tested form may be a part): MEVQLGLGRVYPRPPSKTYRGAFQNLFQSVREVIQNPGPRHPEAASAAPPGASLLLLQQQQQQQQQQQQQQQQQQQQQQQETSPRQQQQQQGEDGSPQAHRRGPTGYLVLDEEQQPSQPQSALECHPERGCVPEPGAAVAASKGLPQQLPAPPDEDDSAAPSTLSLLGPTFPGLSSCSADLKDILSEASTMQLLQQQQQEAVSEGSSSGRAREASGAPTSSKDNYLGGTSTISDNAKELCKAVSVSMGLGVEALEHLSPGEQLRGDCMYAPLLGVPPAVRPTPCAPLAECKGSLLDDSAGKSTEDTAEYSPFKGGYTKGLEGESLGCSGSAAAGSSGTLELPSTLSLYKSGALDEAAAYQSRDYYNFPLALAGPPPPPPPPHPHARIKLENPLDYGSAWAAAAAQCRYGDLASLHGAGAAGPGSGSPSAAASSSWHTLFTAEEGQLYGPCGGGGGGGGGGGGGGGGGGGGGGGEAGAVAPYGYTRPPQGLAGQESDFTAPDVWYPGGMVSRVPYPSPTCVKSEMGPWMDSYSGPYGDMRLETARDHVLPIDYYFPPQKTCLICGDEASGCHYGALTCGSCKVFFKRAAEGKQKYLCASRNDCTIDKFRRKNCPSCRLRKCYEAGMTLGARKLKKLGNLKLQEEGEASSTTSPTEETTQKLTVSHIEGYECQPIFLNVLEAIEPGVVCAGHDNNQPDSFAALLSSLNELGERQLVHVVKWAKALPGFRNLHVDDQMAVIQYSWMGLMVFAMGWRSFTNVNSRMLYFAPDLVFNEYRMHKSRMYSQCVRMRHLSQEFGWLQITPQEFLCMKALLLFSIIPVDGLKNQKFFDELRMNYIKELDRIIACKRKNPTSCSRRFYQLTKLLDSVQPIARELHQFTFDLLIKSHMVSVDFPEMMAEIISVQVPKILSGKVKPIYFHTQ
# Procedure, shortened: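 Sixteen-hour cell assay: Venus halves fused to AR and SRC-1 in HEK293T report binding. Images at 488/635 nm give an N/C ratio in the 488 nm channel over ≥400 cells, analysed as signal increase over DMSO.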
# [9] = biological target: Androgen Receptor/SRC-1 Co-activator, AR (gene 367) (UniProt P10275); assay: OT_AR_ARSRC1_0480: Odyssey Thera (OT) 8-hour HEK293T Protein-Complementation Assay for Androgen Receptor/SRC-1 Co-activator (AID 2283354);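 also: hits raise the complementation signal above DMSO so AC50 marks enhancers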
# Procedure, shortened: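 Split-Venus PCA, stable HEK293T, AR/SRC-1 fusions; 8 h exposure. Readout: 488nm N/C fluorescence ratio, ≥400 cells/image; fitted upward vs DMSO baseline.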
# [10] = biological target: human Peroxisome Proliferator-activated Receptor alpha (PPARa), PPARA (gene 5465) (UniProt Q07869); assay: NVS_NR_hPPARa: NovaScreen (NVS) Nuclear Receptor Binding Assay for human Peroxisome Proliferator-activated Receptor alpha (PPARa) (AID 2283359);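 also: activity means loss of TR-FRET signal versus DMSO baseline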
# human Peroxisome Proliferator-activated Receptor alpha (PPARa), PPARA (gene 5465), sequence (Q07869 whole entry, looked up): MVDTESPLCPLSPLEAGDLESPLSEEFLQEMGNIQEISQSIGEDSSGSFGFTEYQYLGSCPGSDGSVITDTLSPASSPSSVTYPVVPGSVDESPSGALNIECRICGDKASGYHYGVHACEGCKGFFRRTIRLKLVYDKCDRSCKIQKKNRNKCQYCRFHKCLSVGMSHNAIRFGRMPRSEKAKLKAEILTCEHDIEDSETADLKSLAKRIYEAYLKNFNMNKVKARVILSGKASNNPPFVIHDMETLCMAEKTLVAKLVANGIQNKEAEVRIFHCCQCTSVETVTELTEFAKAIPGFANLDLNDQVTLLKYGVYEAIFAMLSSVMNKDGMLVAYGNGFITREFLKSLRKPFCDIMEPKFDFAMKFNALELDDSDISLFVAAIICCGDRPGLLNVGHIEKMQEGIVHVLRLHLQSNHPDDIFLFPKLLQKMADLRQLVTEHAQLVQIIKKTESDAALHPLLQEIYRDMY
# Procedure, shortened: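 TR-FRET signal measured at 1 h post-dosing; loss-of-signal versus DMSO negative control taken as activity. Extracted gene-protein, cell-free format. Initial single-point duplicates at 25 uM, then concentration-response retests.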
# [11] = biological target: bovine Estrogen Receptor (ER), ESR1 (gene 407238) (UniProt P49884); assay: NVS_NR_bER: NovaScreen (NVS) Nuclear Receptor Binding Assay for bovine Estrogen Receptor (ER) (AID 2283345);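 also: actives lower the bound radioligand count which means they displace the ER ligand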
# bovine Estrogen Receptor (ER), ESR1 (gene 407238), sequence (P49884 whole entry, looked up): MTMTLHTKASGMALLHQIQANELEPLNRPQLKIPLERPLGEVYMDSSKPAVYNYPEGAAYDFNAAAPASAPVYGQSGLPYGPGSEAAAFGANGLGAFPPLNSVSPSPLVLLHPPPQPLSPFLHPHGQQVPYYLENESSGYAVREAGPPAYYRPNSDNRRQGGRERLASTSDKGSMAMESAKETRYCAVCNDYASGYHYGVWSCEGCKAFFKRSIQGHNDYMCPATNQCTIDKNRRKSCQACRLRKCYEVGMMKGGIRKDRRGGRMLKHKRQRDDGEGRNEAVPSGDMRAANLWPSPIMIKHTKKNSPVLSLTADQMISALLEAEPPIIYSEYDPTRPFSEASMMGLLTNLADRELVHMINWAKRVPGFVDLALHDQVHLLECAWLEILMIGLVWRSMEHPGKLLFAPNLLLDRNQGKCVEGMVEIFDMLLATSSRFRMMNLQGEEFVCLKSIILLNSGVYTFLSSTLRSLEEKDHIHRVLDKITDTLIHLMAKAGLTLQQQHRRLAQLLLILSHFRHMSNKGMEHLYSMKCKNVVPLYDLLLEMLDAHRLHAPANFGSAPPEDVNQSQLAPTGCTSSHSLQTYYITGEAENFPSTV
# Procedure, shortened: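 Cell-free radioligand binding with receptor from bovine uterine membranes, read by scintillation counting 18 h after dosing. Loss of specific binding was scored against DMSO; primary screen at 25 uM in duplicate, actives then run as concentration series.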
# [12] = biological target: Estrogen receptor (Homo sapiens) (UniProt P03372); assay: NVS_NR_hER: NovaScreen (NVS) Nuclear Receptor Binding Assay for human Estrogen Receptor (ER) (AID 2283348)
# Procedure, shortened: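 MCF7-derived receptor extract, radiolabelled ligand, competitive displacement. Read: scintillation counts at 18 h. DMSO = negative control/baseline. Primary 25 uM duplicate; follow-up concentration–response.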
# [13] = biological target: chimpanzee Androgen Receptor (AR), AR (gene 747460) (UniProt O97775); assay: NVS_NR_cAR: NovaScreen (NVS) Nuclear Receptor Binding Assay for chimpanzee Androgen Receptor (AR) (AID 2283346);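 also: radioligand displacement from AR measured by scintillation counting in a cell-free assay; a loss of bound radioligand signal versus DMSO counts as binding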
# chimpanzee Androgen Receptor (AR), AR (gene 747460), sequence (O97775 whole entry, looked up): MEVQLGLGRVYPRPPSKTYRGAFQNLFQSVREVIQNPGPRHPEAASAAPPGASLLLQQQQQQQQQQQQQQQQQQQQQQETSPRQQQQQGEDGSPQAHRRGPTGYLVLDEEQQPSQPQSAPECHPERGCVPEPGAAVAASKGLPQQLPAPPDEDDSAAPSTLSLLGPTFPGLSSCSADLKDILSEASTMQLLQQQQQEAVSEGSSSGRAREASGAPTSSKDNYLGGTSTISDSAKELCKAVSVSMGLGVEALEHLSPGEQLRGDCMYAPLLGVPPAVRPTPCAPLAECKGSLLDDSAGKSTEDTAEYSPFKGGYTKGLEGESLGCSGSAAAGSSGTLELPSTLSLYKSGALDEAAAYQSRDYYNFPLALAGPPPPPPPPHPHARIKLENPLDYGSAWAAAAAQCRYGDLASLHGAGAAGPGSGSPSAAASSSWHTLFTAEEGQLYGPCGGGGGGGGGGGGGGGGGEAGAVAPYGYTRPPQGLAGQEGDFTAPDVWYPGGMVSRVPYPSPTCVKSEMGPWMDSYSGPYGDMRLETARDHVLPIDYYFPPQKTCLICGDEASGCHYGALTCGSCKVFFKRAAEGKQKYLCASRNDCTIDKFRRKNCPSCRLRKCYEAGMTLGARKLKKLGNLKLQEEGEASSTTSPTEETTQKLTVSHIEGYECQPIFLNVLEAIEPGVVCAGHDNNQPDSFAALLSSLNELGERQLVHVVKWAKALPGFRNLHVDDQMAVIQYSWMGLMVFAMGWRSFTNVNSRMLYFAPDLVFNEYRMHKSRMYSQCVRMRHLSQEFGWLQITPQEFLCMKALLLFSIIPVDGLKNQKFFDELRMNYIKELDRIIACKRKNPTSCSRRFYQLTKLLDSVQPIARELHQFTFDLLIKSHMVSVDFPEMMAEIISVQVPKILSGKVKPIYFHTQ
# Procedure, shortened: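 Radioligand binding to chimpanzee AR expressed in Sf9/Sf21 cells, cell-free, measured 72 h after dosing by lysate-based scintillation counting. Loss of signal vs DMSO; initial duplicate screen at 25 uM, actives retested in concentration series.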
# [14] = biological target: Bile acid receptor (Homo sapiens) (UniProt Q96RI1); assay: NVS_NR_hFXR_Antagonist: NovaScreen (NVS) Nuclear Receptor Binding Assay for human Farnesoid X Receptor Antagonism (FXR) (AID 2283350)
# Procedure, shortened: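 Antagonist-format time-resolved FRET binding assay with extracted human receptor protein, read 1 hour after compound addition. Compounds first screened at 25 uM in duplicate, then actives tested in concentration series, with loss of signal relative to DMSO.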
# [15] = biological target: Retinoic acid receptor alpha (Homo sapiens) (UniProt P10276); assay: NVS_NR_hRARa_Agonist: NovaScreen (NVS) Nuclear Receptor Binding Assay for human Retinoic Acid Alpha Receptor Agonism (RAR) (AID 2283361)
# Procedure, shortened: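 TR-FRET signal, 2 h post-dosing; cell-free extracted protein; DMSO = baseline, positive fitting direction; 25 uM single-point duplicate, then concentration series for actives.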
# NCBI gene 100848466 = assay: NVS_NR_bPR: NovaScreen (NVS) Nuclear Receptor Binding Assay for bovine Progextron Receptor (PR) (AID 2283343);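 also: actives lower bound radioligand signal below DMSO meaning displacement of the label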
# Procedure, shortened: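 Scintillation counts of bound radioligand were read 18 hours after chemical addition to membranes extracted from bovine uterus. Displacement was scored as loss of signal relative to DMSO controls. Screening began at 25 uM in duplicate.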
# [16] = biological target: rat Mineralocorticoid Receptor (MR), Nr3c2 (gene 25672) (UniProt P22199); assay: NVS_NR_rMR: NovaScreen (NVS) Nuclear Receptor Binding Assay for rat Mineralocorticoid Receptor (MR) (AID 2283355)
# Procedure, shortened: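 Radioligand displacement, scintillation readout; tissue source adrenalectomized rat brain supernatant. Read 24 h post-dose. Screened in duplicate at 25 uM, DMSO negative control, controls on every plate; actives re-run in concentration series.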
# PGR (gene 5241) = PGR (gene 5241) (UniProt P06401); assay: NVS_NR_hPR: NovaScreen (NVS) Nuclear Receptor Binding Assay for human Progestron Receptor (PR) (AID 2283360);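 also: active means loss of bound radioligand signal versus DMSO baseline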
# Procedure, shortened: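 Cell-free radioligand binding using receptor protein extracted from T47D cells, read by scintillation counting 18 hours after dosing. Loss of signal relative to DMSO baseline indicates displacement; primary screen single concentration 25 uM in duplicate, actives followed in concentration series.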
structure (smiles),measurement,setting,value
CCn1nc(Cc2ccccc2)cc1C1CCN(C[C@H]2C[C@H](N(C)[C@@H](C(=O)O)C(C)C)C[C@@H]2c2cccc(F)c2)CC1,AC50,[1],11.4 µM (active)
same,outcome,[2],inactive
same,outcome,[3],inactive
same,outcome,[4],inactive
same,outcome,[5],inactive
same,outcome,[6],inactive
same,outcome,[7],inactive
Fc1ccccc1[C@@H](F)COC1CCC(Nc2ncnc3[nH]ncc23)CC1 (stereo partly specified),outcome,[1],inactive
same,AC50,[8],33.2 µM (active)
same,AC50,[9],50 µM (active)
same,outcome,[6],inactive
same,outcome,[10],inactive
Nc1ccc(Nc2ccccc2)cc1,outcome,[1],inactive
same,outcome,[11],inactive
same,outcome,[12],inactive
same,outcome,[2],inactive
same,AC50,[10],46.3 µM (active)
CC[C@H](C)C(=O)O[C@H]1C[C@@H](C)C=C2C=C[C@H](C)[C@H](CC[C@@H]3C[C@@H](O)CC(=O)O3)[C@H]21,AC50,[13],24.9 µM (active)
same,outcome,[2],inactive
same,AC50,[14],31.5 µM (active)
same,outcome,[3],inactive
same,outcome,[4],inactive
same,outcome,[5],inactive
same,outcome,[6],inactive
CC[C@H]1CC[C@H](NCc2cc3c(cc2OC)[C@H]2C[C@H]2C(=O)N3C)[C@H](c2ccccc2)N1,AC50,[1],16 µM (active)
same,outcome,[12],inactive
same,outcome,[2],inactive
same,outcome,[3],inactive
same,outcome,[5],inactive
same,outcome,[6],inactive
same,outcome,[15],inactive
COCCOc1cc2cc(C(=O)NC3CCN(C(C)C)CC3)n(CC(=O)Nc3ccc(Cl)cn3)c2cn1,AC50,[1],12.8 µM (active)
same,outcome,[6],inactive
CC(C)=CCC/C(C)=C/CO,outcome,[13],inactive
O=P(OC(CCl)CCl)(OC(CCl)CCl)OC(CCl)CCl,AC50,NCBI gene 100848466,8.22 µM (active)
same,AC50,[13],13.3 µM (active)
same,outcome,[12],inactive
same,outcome,[2],inactive
same,outcome,[3],inactive
same,outcome,[4],inactive
same,outcome,[16],inactive
same,outcome,[5],inactive
same,outcome,[6],inactive
same,AC50,PGR (gene 5241),5.78 µM (active)
Cc1[nH]cnc1C[C@H]1CCc2c(C)c3ccccc3n2C1=O,AC50,[1],12.2 µM (active)
same,outcome,[6],inactive
CNS(=O)(=O)c1cc(C(=O)N2CCC(CCN3C4CCC3CC(n3c(C)nc5ccccc53)C4)(c3cccc(F)c3)CC2)c(Cl)cc1F (stereo unspecified),AC50,[1],8.76 µM (active)
same,AC50,[13],11.3 µM (active)
same,AC50,[14],8.21 µM (active)
same,AC50,[8],31.9 µM (active)
same,AC50,[9],32 µM (active)
same,outcome,[6],inactive
same,outcome,[10],inactive
O=C(O)CC(O)C(=O)O (stereo unspecified),outcome,[1],inactive
C=CCCCCCCCCC(=O)O,outcome,[11],inactive
same,outcome,[12],inactive
same,outcome,[2],inactive
same,outcome,[3],inactive
same,outcome,[4],inactive
same,outcome,[5],inactive
same,outcome,[6],inactive
CCc1cc(SCc2sc(-c3ccc(C(F)(F)F)cc3)nc2CN2CCN(c3ccc(OC)cc3)CC2)ccc1OCC(=O)O,AC50,[1],17.7 µM (active)
same,AC50,NCBI gene 100848466,40.3 µM (active)
same,AC50,[13],29 µM (active)
same,AC50,[10],0.00361 µM (active)
same,outcome,PGR (gene 5241),inactive
